Assay results as given in PubChem BioAssay (NCATS).
Records with an inconclusive call do not appear. Activity calls are given as the source filed them. Unless noted, calls come from the whole dose curve; as a rule, active = well fitted curve in the direction sought with a large enough effect; inconclusive = small, poorly fitted or top-dose-only effect, or another doubt; inactive = no such curve, though single readings can be large; an effect the other way counts as inactive or inconclusive.

Assays:
[1] = qHTS assay for measurement of the activity of small molecule inhibitors on Zika virus induced Caspase-3 activity in human iPSC derived neural progenitor cells (hNPCs) (AID 1224857); note: nearly all actives have a fitted effect of over 65% in size
Summary of the method: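 Human iPSC-derived neural progenitor cells pretreated 1 hr with compounds, then infected with Zika virus (2 FFU/cell) for 6 hours at 37 C. Caspase-3/7 measured by Caspase-Glo luminescence; % inhibition calculated from induction scaled to uninfected (0%) and infected (100%) wells.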

[2] = qHTS assay for measurement of the activity of small molecule inhibitors on Zika virus induced Caspase-3 activity in human astrocytoma cells (AID 1224859)
Summary of the method: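 SNB-19 astrocytoma cells, 250/well, pretreated 1 h with compounds, then Zika virus at 2 FFU/cell for 6 h at 37 C; Caspase-Glo 3/7 luminescence after 30 min; percent inhibition normalised to uninfected and infected controls.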

[3] = qHTS assay to identify small molecule inhibitors of chordoma cells - UCH-1 (AID 1259355); note: nearly all actives have a fitted effect of over 55% in size; note: potency is the fitted concentration of half-maximal effect; series mostly up to about 46 µM
Summary of the method: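 A 48hr growth-inhibition format: each drug tested at 15 concentrations together with added auranofin, camptothecin, doxorubicin, rubitecan and topotecan, with cell viability quantified as CellTiter-Glo luminescence.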

[4] = qHTS assay to identify small molecule inhibitors of chordoma cells - UCH-2 (AID 1259356); note: potency is the fitted concentration of half-maximal effect
[5] = target: Atrial natriuretic peptide receptor 1 (Homo sapiens) (UniProt P16066); experiment: Natriuretic polypeptide receptor (hNpr1) antagonism - Pilot screen (AID 1347049; calls by dose curve;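 note: HEK293 cells with hNpr1 and GloSensor cGMP luciferase stimulated by 0.1 nM hNppA; agonist-evoked cGMP luminescence read 20 min after hNppA addition; series mostly up to about 58 µM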)
Sequence of Atrial natriuretic peptide receptor 1 (Homo sapiens) (P16066 whole entry, looked up): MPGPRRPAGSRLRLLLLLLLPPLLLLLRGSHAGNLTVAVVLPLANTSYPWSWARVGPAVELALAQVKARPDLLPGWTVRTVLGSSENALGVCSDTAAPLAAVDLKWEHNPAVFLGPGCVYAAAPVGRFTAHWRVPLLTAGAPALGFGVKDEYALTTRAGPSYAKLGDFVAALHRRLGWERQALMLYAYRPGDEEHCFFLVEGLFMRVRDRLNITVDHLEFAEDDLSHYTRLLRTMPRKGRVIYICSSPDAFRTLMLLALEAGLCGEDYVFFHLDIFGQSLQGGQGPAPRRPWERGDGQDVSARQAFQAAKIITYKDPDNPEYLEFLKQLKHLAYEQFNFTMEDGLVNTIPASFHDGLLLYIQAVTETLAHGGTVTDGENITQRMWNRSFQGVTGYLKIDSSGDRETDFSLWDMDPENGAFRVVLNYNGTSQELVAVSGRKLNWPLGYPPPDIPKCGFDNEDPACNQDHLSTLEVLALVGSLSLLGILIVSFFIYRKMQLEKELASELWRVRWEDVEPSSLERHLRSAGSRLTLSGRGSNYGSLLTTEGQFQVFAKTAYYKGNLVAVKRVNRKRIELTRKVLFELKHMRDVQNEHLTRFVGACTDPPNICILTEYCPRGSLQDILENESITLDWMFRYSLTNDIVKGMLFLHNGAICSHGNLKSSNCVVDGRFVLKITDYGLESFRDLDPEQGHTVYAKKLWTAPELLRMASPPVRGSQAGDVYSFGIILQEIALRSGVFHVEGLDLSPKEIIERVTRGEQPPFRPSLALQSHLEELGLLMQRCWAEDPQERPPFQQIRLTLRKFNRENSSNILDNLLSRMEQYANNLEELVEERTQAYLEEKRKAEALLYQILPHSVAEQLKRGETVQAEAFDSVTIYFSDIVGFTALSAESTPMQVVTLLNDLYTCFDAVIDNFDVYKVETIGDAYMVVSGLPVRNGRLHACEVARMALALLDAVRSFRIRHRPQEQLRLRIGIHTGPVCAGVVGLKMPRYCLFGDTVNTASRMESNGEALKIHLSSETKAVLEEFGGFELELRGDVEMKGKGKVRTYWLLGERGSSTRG
Summary of the method: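 Cells expressing receptor plus cGMP biosensor are seeded and incubated overnight at 37C, then loaded with GloSensor reagent (2% final) at room temperature for 2 h. Library compounds go on for 30 min. A pre-read precedes agonist (hNppA, 0.1 nM final) and a 20-min readout.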

[6] = target: Atrial natriuretic peptide receptor 2 (Homo sapiens) (UniProt P20594); experiment: Natriuretic polypeptide receptor (hNpr2) antagonism - Pilot subtype selectivity assay (AID 1347050; calls by dose curve)
Sequence of Atrial natriuretic peptide receptor 2 (Homo sapiens) (P20594 whole entry, looked up): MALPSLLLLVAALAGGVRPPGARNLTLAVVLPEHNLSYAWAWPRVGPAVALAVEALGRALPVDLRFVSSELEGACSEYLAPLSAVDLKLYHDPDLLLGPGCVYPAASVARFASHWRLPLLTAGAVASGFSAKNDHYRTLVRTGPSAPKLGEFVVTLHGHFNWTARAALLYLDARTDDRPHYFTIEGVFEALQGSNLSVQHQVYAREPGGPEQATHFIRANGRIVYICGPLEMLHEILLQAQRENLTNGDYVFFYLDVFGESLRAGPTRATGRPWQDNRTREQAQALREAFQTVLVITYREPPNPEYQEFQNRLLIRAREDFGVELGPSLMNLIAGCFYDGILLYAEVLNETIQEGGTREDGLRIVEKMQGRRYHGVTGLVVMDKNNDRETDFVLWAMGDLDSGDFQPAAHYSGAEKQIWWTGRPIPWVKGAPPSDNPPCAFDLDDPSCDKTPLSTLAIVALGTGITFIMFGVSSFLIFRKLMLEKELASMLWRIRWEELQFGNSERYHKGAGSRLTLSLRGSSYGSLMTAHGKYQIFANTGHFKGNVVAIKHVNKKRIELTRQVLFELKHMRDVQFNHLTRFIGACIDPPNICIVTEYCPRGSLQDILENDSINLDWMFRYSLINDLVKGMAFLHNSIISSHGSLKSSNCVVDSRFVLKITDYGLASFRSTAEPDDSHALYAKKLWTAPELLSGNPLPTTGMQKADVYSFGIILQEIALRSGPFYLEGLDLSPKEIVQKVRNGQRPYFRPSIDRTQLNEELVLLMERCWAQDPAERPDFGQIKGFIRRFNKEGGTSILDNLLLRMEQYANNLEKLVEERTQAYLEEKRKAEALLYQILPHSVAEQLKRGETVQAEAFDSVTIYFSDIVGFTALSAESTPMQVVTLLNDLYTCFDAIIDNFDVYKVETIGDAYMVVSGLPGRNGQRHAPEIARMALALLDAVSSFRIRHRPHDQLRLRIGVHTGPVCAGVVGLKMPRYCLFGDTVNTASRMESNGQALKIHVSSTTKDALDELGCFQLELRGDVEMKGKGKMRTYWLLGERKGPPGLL
Summary of the method: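 Read-out: GloSensor luminescence (CCD imager), baseline vs post-stimulation. HEK293 cells expressing hNpr2; compounds pre-incubated 30-50 min at ambient temperature; hNppC 1 nM final, 20 min.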

[7] = NS1 protein of Zika virus - qHTS assay to identify small molecule inhibitors in human HEK 293 cells (AID 1347053); note: series mostly up to about 46 µM; nearly all actives have a fitted effect of over 55% in size
Summary of the method: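 Compound-treated (1 h pre-infection) HEK 293 cells infected with ZIKV MR766, MOI = 0.5; after 24 h at 37 C, NS1 read by TR-FRET; data normalized to uninfected and infected controls.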

[8] = target: T1, Tyrosine-protein phosphatase non-receptor type substrate 1 (Homo sapiens) + Leukocyte surface antigen CD47 (Homo sapiens) (UniProt P78324+Q08722); experiment: CD47-SIRPalpha protein protein interaction - LANCE assay qHTS validation (AID 1347057; active = well fitted curve in the direction sought with a large enough effect in the signal ratio, with a control signal flat, not every such curve was filed as active; the % refers to the signal ratio; note: series mostly up to about 38 µM)
T1 sequence (P78324 whole entry, looked up, the tested form may be a part): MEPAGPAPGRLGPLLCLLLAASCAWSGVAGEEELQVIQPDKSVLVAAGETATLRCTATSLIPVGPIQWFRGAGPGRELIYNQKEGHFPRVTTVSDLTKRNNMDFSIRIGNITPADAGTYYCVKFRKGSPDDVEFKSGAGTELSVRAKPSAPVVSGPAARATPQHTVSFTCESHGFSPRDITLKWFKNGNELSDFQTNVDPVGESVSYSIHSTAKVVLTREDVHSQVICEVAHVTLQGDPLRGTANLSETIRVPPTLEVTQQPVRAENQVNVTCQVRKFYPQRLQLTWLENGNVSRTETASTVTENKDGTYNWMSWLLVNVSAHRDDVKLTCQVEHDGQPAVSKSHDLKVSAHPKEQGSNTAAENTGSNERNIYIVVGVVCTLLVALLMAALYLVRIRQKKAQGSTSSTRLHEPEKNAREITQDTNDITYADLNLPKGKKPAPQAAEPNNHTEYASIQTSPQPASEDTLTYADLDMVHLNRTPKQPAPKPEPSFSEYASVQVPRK
T1 sequence (Q08722 whole entry, looked up, the tested form may be a part): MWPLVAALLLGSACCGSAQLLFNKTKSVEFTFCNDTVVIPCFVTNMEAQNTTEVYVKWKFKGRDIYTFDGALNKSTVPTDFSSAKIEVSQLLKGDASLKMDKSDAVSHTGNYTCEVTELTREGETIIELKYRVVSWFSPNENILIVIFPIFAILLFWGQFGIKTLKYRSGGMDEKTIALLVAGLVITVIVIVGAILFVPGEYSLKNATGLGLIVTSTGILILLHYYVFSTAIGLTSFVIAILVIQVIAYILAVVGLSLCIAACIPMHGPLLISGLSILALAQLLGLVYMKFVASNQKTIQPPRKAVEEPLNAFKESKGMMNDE
Summary of the method: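 Inhibition of soluble CD47/SIRPalpha ectodomain association by titrated compounds, measured as 665/615 nm time-resolved FRET ratio after sequential 30 min room-temperature incubations.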

[9] = target: T1, Tyrosine-protein phosphatase non-receptor type substrate 1 (Homo sapiens) + Leukocyte surface antigen CD47 (Homo sapiens); experiment: CD47-SIRPalpha protein protein interaction - HTRF assay qHTS validation (AID 1347058; active = well fitted curve in the direction sought with a large enough effect in the signal ratio, not every such curve was filed as active; the % refers to the signal ratio; note: series mostly up to about 38 µM)
Summary of the method: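 Soluble extracellular domains (6His-CD47, Avi-tag-biotinylated SIRPalpha) in PBS pH 7.4 with 0.05% IGEPAL CA-630. Compounds were preincubated 30 min at RT with CD47 and anti-His-Eu, then SIRPalpha and SAV-XL665 were added. TR-FRET 665/615 ratio.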

[10] = target: T1, Tyrosine-protein phosphatase non-receptor type substrate 1 (Homo sapiens) + Leukocyte surface antigen CD47 (Homo sapiens); experiment: CD47-SIRPalpha protein protein interaction - Alpha assay qHTS validation (AID 1347059);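 note: bead proximity luminescence from CD47 binding SIRPalpha after compound preincubation with SIRPalpha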
Summary of the method: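 In PBS (pH 7.4) with 0.05% IGEPAL CA-630, compound is preincubated with biotin-Avi-SIRPalpha ectodomain before His-CD47 ectodomain and affinity beads are added. Light-protected room-temperature incubations; AlphaScreen readout.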

[11] = qHTS of pediatric cancer cell lines to identify multiple opportunities for drug repurposing: Primary screen for TC32 cells (AID 1347089); note: nearly all actives have a fitted effect of over 60% in size; note: potency is the fitted concentration of half-maximal effect
Summary of the method: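 Luminescent CellTiter-Glo read-out of metabolically active TC32 cells after 48 h compound exposure. Primary: MIPE 11-point, 0.78 nM–46 µM; NPC 8-point, 0.59 nM–46 µM. Confirmatory: 11-point dilutions.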

[12] = qHTS of pediatric cancer cell lines to identify multiple opportunities for drug repurposing: Primary screen for DAOY cells (AID 1347090); note: series mostly up to about 46 µM; nearly all actives have a fitted effect of over 55% in size
Summary of the method: (§1)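 Eight- or eleven-point concentration series, 48 h treatment at 37 degrees C in growth media; readout CellTiter-Glo luminescence. Potency and efficacy were taken from the concentration-response curves.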

[13] = qHTS of pediatric cancer cell lines to identify multiple opportunities for drug repurposing: Primary screen for SJ-GBM2 cells (AID 1347091)
Summary of the method: as §1

[14] = Identifying Small Molecule Inhibitors of Pancreatic Cancer Stem Cells (A2780, Spheroid) (AID 1259357); conditions: A2780 spheroid viability;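 note: potency is the fitted concentration of half-maximal effect; compound exposure lasted 48 h before the ATP luminescence read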
Summary of the method: (§2)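 Viability is scored by CellTiter-Glo luminescence 48 h after dosing, expressed as percent activity against vehicle and no-cell references. Spheroid formats rely on cells cultured 14 days in stem cell media beforehand.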

[15] = Identifying Small Molecule Inhibitors of Pancreatic Cancer Stem Cells (A278, Adherent) (AID 1259361); note: nearly all actives have a fitted effect of over 35% in size
Summary of the method: as §2

[16] = Identifying Small Molecule Inhibitors of Pancreatic Cancer Stem Cells (Panc1, Adherent) (AID 1259362);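 note: compound exposure lasted 48 h before the viability read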
Summary of the method: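 Cytotoxicity read by CellTiter-Glo luminescence after 48 h compound exposure at 37C; percent activity scaled between DMSO-treated cells and cell-free wells. Spheroid formats used cells pre-formed 14 days in stem cell media on hydrogel.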

[17] = P-glycoprotein substrates identified in KB-8-5-11 adenocarcinoma cell line, qHTS therapeutic library screen (AID 1346987); note: nearly all actives have a fitted effect of over 65% in size; note: potency is the fitted concentration of half-maximal effect
Summary of the method: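 Compounds are pinned in dose-response onto KB-8-5-11 cells (500 cells/well, colchicine-free medium) and left 72 h at 37 degree C. CellTiter-Glo luminescence then yields AC50 values.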

[18] = Natriuretic polypeptide receptor (hNpr1) antagonism - Pilot counterscreen GloSensor control cell line (AID 1347045; calls by dose curve; note: series mostly up to about 38 µM)
Summary of the method: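 Control counterscreen: luciferase cGMP-biosensor HEK293 cells (no Npr1) received compound for 30 min at room temperature after GloSensor substrate loading. Luminescence was measured before and 20 min after soluble guanylyl cyclase activation by 50 uM nitroprusside.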

[19] = target: Parathyroid hormone/parathyroid hormone-related peptide receptor (Homo sapiens) (UniProt Q03431); experiment: qHTS for PTHR1 Agonists: Optimization Screen against the NCGC LOPAC library (AID 1347079);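 note: GloSensor cAMP luminescence in HEK-293 GP2 cells expressing human PTHR1 with IBMX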
Sequence of Parathyroid hormone/parathyroid hormone-related peptide receptor (Homo sapiens) (Q03431 whole entry, looked up): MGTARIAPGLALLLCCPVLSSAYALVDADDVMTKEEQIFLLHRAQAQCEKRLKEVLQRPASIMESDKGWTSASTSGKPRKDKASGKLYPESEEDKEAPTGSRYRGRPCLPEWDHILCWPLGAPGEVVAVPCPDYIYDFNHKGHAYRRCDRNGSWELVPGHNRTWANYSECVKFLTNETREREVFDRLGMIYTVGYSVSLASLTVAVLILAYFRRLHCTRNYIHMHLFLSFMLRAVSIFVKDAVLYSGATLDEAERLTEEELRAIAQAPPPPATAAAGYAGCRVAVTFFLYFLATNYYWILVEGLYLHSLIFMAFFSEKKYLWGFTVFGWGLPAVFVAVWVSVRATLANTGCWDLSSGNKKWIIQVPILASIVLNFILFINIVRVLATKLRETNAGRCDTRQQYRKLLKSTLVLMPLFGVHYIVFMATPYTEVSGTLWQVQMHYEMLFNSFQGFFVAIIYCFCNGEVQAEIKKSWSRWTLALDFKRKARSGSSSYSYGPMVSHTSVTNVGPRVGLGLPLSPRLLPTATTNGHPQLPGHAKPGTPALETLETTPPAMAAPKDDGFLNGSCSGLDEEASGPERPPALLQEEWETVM
Summary of the method: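 HEK-293 GP2 cells, PTHR1 + GloSensor cAMP; 3000 cells/well, o/n. Luciferin + IBMX 0.5mM each (stock), 1 hr 37C. Cpd titration, 1 hr 37C. Lum after 15 min RT. Ctrl M-PTH(1-15) top 10uM.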

Cc1nnc(SCC2=C(C(=O)O)N3C(=O)[C@@H](NC(=O)Cn4cnnn4)[C@H]3SC2)s1
inactive: outcome [1] | outcome [2] | Potency [3] | Potency [4] | Potency [5] | Potency [6] | outcome [7] | outcome [8] | outcome [9] | Potency [10] | Potency [11] | Potency [12] | Potency [13]

Nc1ncn([C@@H]2O[C@H](CO)[C@@H](O)[C@H]2O)c(=O)n1
active: Potency [14] 16.6 µM | IC50 (viability decrease) [15] 2.35 µM | Potency [17] 8.2 µM | Potency [11] 11.8 µM
inactive: outcome [1] | outcome [2] | Potency [4] | outcome [16] | Potency [18] | Potency [5] | Potency [6] | outcome [8] | outcome [9] | Potency [10] | outcome [19]

Cc1ccc(S(=O)(=O)NC(=O)NN2CCCCCC2)cc1
inactive: outcome [1] | outcome [2] | Potency [3] | Potency [4] | Potency [5] | Potency [6] | outcome [7] | outcome [8] | outcome [9] | Potency [10] | Potency [11] | Potency [12] | Potency [13]

COc1ccc(CCN(C)CCCC(C#N)(c2cc(OC)c(OC)c(OC)c2)C(C)C)cc1OC (stereo not given)
inactive: outcome [1] | outcome [2] | Potency [3] | Potency [4] | Potency [5] | Potency [6] | outcome [7] | outcome [8] | outcome [9] | Potency [10] | outcome [19] | Potency [11] | Potency [12] | Potency [13]

CC(C)(C)NCC(O)c1cc(O)cc(O)c1 (stereo not given)
inactive: outcome [1] | outcome [2] | Potency [3] | Potency [4] | Potency [5] | Potency [6] | outcome [7] | outcome [8] | Potency [10] | Potency [11] | Potency [12] | Potency [13]

Fc1ccc(C(c2ccc(F)cc2)N2CCN(C/C=C/c3ccccc3)CC2)cc1
inactive: outcome [1] | outcome [2] | Potency [3] | Potency [5] | Potency [6] | outcome [7] | outcome [8] | outcome [9] | Potency [10] | outcome [19] | Potency [11] | Potency [12]

CC1=NS(=O)(=O)c2cc(Cl)ccc2N1
inactive: outcome [1] | outcome [2] | Potency [3] | Potency [4] | Potency [5] | Potency [6] | outcome [7] | outcome [8] | Potency [10] | outcome [19] | Potency [11] | Potency [12] | Potency [13]

CC(C)NNC(=O)c1ccncc1
inactive: outcome [2] | Potency [3] | Potency [4] | Potency [17] | Potency [18] | Potency [5] | Potency [6] | outcome [7] | outcome [8] | outcome [9] | Potency [10] | outcome [19] | Potency [11] | Potency [12] | Potency [13]

O=C(CCNNC(=O)c1ccncc1)NCc1ccccc1
inactive: outcome [1] | outcome [2] | Potency [3] | Potency [4] | Potency [5] | Potency [6] | outcome [7] | outcome [8] | outcome [9] | Potency [10] | Potency [11] | Potency [12] | Potency [13]

CCN(CC)CCCN(c1ccccc1)C1Cc2ccccc2C1
active: Potency [3] 31.6 µM | Potency [4] 23.1 µM
inactive: outcome [1] | outcome [2] | Potency [5] | outcome [7] | outcome [8] | outcome [9] | Potency [10] | Potency [11] | Potency [12]

C[C@@H](O)[C@H]1C(=O)N2C(C(=O)O)=C(SCCN=CN)C[C@H]12
inactive: outcome [1] | outcome [2] | Potency [3] | Potency [4] | Potency [5] | Potency [6] | outcome [7] | outcome [8] | outcome [9] | Potency [10] | outcome [19] | Potency [11] | Potency [12] | Potency [13]

CN(C)C/C=C(/c1ccc(Br)cc1)c1cccnc1
inactive: outcome [1] | outcome [2] | Potency [3] | Potency [4] | Potency [5] | Potency [6] | outcome [7] | outcome [8] | outcome [9] | Potency [10] | outcome [19] | Potency [11] | Potency [12] | Potency [13]

NC(N)=NC(=O)Cc1c(Cl)cccc1Cl
inactive: outcome [1] | outcome [2] | Potency [3] | Potency [4] | Potency [5] | Potency [6] | outcome [7] | outcome [8] | outcome [9] | Potency [10] | outcome [19] | Potency [11] | Potency [12] | Potency [13]

NC(=Nc1ccccc1)Nc1ccccc1
inactive: outcome [1] | outcome [2] | Potency [4] | outcome [7] | Potency [11] | Potency [12] | Potency [13]
